Experimental data from article PMC9911399, “Two distinct binding modes provide the RNA-binding protein RbFox with extraordinary sequence specificity”.
Positions count from the first letter of the chain named. In all, about 16,000 sequences were measured (“ka relative to ugcaugu”: median about 0.096, highest 2% from about 0.35 on). Only a selection was taken, and the highest values are over-represented in it overall.

T1: RBFOX1 RRM RbFoxmut (Fox-RRM*) (Homo sapiens, UniProt Q9NWB1 109-208, R118D;E147R;N151S;E152T)
T1 sequence: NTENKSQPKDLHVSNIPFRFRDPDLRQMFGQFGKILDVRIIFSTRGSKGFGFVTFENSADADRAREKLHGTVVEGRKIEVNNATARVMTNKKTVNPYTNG

B1: UGCUUGC (DNA:RNA)
RNA: GGGAGACCGGAAUUCAGAUUGUCCUGCUUGCUUAAAUCCCGUCGUAGCCACCA
DNA 1: CAATCTGAATTCCGGTCTCCC
DNA 2: TGGTGGCTACGACGGGATT
B2: UGCUUGU (DNA:RNA)
RNA: B1 RNA with C31U
DNA 1: CAATCTGAATTCCGGTCTCCC
DNA 2: TGGTGGCTACGACGGGATT
B3: CUGCUGC (DNA:RNA)
RNA: B1 RNA with U25C, G26U, C27G, U28C
DNA 1: CAATCTGAATTCCGGTCTCCC
DNA 2: TGGTGGCTACGACGGGATT
B4: UUACGGC (DNA:RNA)
RNA: B1 RNA with G26U, C27A, U28C, U29G
DNA 1: CAATCTGAATTCCGGTCTCCC
DNA 2: TGGTGGCTACGACGGGATT
B5: UUCGUUU (DNA:RNA)
RNA: B1 RNA with G26U, U28G, G30U, C31U
DNA 1: CAATCTGAATTCCGGTCTCCC
DNA 2: TGGTGGCTACGACGGGATT
B6: AAGUGAC (DNA:RNA)
RNA: B1 RNA with U25A, G26A, C27G, U29G, G30A
DNA 1: CAATCTGAATTCCGGTCTCCC
DNA 2: TGGTGGCTACGACGGGATT
B7: GAUGAAA (DNA:RNA)
RNA: GGGAGACCGGAAUUCAGAUUGUCCGAUGAAAUUAAAUCCCGUCGUAGCCACCA
DNA 1: CAATCTGAATTCCGGTCTCCC
DNA 2: TGGTGGCTACGACGGGATT
B8: ACAUGUU (DNA:RNA)
RNA: B1 RNA with U25A, G26C, C27A, U29G, G30U, C31U
DNA 1: CAATCTGAATTCCGGTCTCCC
DNA 2: TGGTGGCTACGACGGGATT
B9: CCGCCUC (DNA:RNA)
RNA: B1 RNA with U25C, G26C, C27G, U28C, U29C, G30U
DNA 1: CAATCTGAATTCCGGTCTCCC
DNA 2: TGGTGGCTACGACGGGATT
B10: GUGAUUC (DNA:RNA)
RNA: B1 RNA with U25G, G26U, C27G, U28A, G30U
DNA 1: CAATCTGAATTCCGGTCTCCC
DNA 2: TGGTGGCTACGACGGGATT
B11: GUGAAUC (DNA:RNA)
RNA: B7 RNA with A26U, U27G, G28A, A30U, A31C
DNA 1: CAATCTGAATTCCGGTCTCCC
DNA 2: TGGTGGCTACGACGGGATT
B12: GGUGUGA (DNA:RNA)
RNA: B7 RNA with A26G, A29U, A30G
DNA 1: CAATCTGAATTCCGGTCTCCC
DNA 2: TGGTGGCTACGACGGGATT
B13: GUGACCG (DNA:RNA)
RNA: B7 RNA with A26U, U27G, G28A, A29C, A30C, A31G
DNA 1: CAATCTGAATTCCGGTCTCCC
DNA 2: TGGTGGCTACGACGGGATT
B14: GCGUGAA (DNA:RNA)
RNA: B7 RNA with A26C, U27G, G28U, A29G
DNA 1: CAATCTGAATTCCGGTCTCCC
DNA 2: TGGTGGCTACGACGGGATT
B15: GGUGAUU (DNA:RNA)
RNA: B7 RNA with A26G, A30U, A31U
DNA 1: CAATCTGAATTCCGGTCTCCC
DNA 2: TGGTGGCTACGACGGGATT
B16: GUGACUG (DNA:RNA)
RNA: B7 RNA with A26U, U27G, G28A, A29C, A30U, A31G
DNA 1: CAATCTGAATTCCGGTCTCCC
DNA 2: TGGTGGCTACGACGGGATT
B17: GUGAUUG (DNA:RNA)
RNA: B7 RNA with A26U, U27G, G28A, A29U, A30U, A31G
DNA 1: CAATCTGAATTCCGGTCTCCC
DNA 2: TGGTGGCTACGACGGGATT
B18: GGUGAUG (DNA:RNA)
RNA: B7 RNA with A26G, A30U, A31G
DNA 1: CAATCTGAATTCCGGTCTCCC
DNA 2: TGGTGGCTACGACGGGATT
B19: UUGACUG (DNA:RNA)
RNA: B1 RNA with G26U, C27G, U28A, U29C, G30U, C31G
DNA 1: CAATCTGAATTCCGGTCTCCC
DNA 2: TGGTGGCTACGACGGGATT
B20: GUGAUCG (DNA:RNA)
RNA: B7 RNA with A26U, U27G, G28A, A29U, A30C, A31G
DNA 1: CAATCTGAATTCCGGTCTCCC
DNA 2: TGGTGGCTACGACGGGATT
B21: GUCGUGA (DNA:RNA)
RNA: B7 RNA with A26U, U27C, A29U, A30G
DNA 1: CAATCTGAATTCCGGTCTCCC
DNA 2: TGGTGGCTACGACGGGATT

Each binder was assayed against T1, RBFOX1 RRM RbFoxmut (Fox-RRM*) (assay: EMSA; HiTS-Eq, 1 nM pool, 10 min; buffer printed only for the single-RNA assays: 10 mM Tris pH 7.5, 150 mM NaCl, 3.4 mM EDTA, 0.001% NP-40, 30 C). Details: tags: His6 N-terminal (pET28a); label: 5' 32P.
In short: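 A pool of RNA with 7 randomized nucleotides, 5′-radiolabelled and with DNA-annealed flanks, was equilibrated at 1 nM for 10 min in 50 µL with purified RbFox RRM, wild type or mutant, across increasing protein concentrations. Free RNA was separated by 8% native PAGE, excised, reverse-transcribed, barcoded by PCR and sequenced. Relative association constants were obtained from read-count changes of each RNA species versus the control reaction and normalised to the cognate motif.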
B1 was tested, and the binding signal was 0.264 KA relative to UGCAUGU. B2 was tested, and the binding signal was 0.428 KA relative to UGCAUGU. For B3, the binding signal was 0.126 KA relative to UGCAUGU. With B4 the binding signal was 0.0823 KA relative to UGCAUGU. For B5, the binding signal was 0.112 KA relative to UGCAUGU. With B6 the binding signal was 0.0758 KA relative to UGCAUGU. With B7 the binding signal was 0.0758 KA relative to UGCAUGU. With B8 the binding signal was 0.127 KA relative to UGCAUGU. In the case of B9, the binding signal is reported as 0.0617 KA relative to UGCAUGU. In the case of B10, the binding signal is reported as 0.159 KA relative to UGCAUGU. With B11 the binding signal was 0.42 KA relative to UGCAUGU. With B12 the binding signal was 0.112 KA relative to UGCAUGU. For B13, the binding signal was 0.162 KA relative to UGCAUGU. With B14 the binding signal was 0.119 KA relative to UGCAUGU. For B15, the binding signal was 0.0776 KA relative to UGCAUGU. With B16 the binding signal was 0.387 KA relative to UGCAUGU. In the case of B17, the binding signal is reported as 0.454 KA relative to UGCAUGU. In the case of B18, the binding signal is reported as 0.412 KA relative to UGCAUGU. B19 was tested, and the binding signal was 0.243 KA relative to UGCAUGU. In the case of B20, the binding signal is reported as 0.32 KA relative to UGCAUGU. B21 was tested, and the binding signal was 0.126 KA relative to UGCAUGU.
